VACV mCherry inh – qHTS for Stage-Specific Inhibitors of Vaccinia Orthopoxvirus: mCherry Reporter Primary qHTS; AID 720579, 2013; Potency, µM (series often up to 36.5 µM), for inactives: at the highest dose activity change, negative = inhibition, most hits filed as inhibitors; hit rate 0.63% among 310,000; Vaccinia virus mCherry reporter infection, fluorescence; calls by dose curve; tested in A549 cells; note: potency is the fitted concentration of half-maximal effect; nearly all actives have a fitted effect of over 35% in size
Lassa entry inh – qHTS for Inhibitors of binding or entry into cells for Lassa Virus; Potency, µM (doses to about 37.9 µM), inactives show at the top dose activity change, negative = inhibition, most hits filed as inhibitors; AID 540256, 2011; hit rate 1.2% among 300,000; Lassa virus pseudotype entry inhibition, cell reporter; calls by dose curve; tested in HEK293 cells; note: potency is the fitted concentration of half-maximal effect; nearly all actives have a fitted effect of over 50% in size
FMDV antiviral – High Throughput Screening for Foot and Mouth Disease Virus Antivirals. FMDV antiviral cell-based qHTS. Potency, µM (highest dose often 57.9 µM), without a hit: top-dose activity change, negative = inhibition, usual class: inhibitors. hit rate 1.2% among 410,000. AID 1159524, 2015; calls by dose curve; tested in HEK293T cells; note: read-out not given here; potency is the fitted concentration of half-maximal effect; nearly all actives have a fitted effect of over 45% in size
VACV Venus inh – qHTS for Stage-Specific Inhibitors of Vaccinia Orthopoxvirus: Venus Reporter Primary qHTS; Vaccinia virus Venus reporter expression, fluorescence; Potency, µM (top dose mostly 36.5 µM), inactives show at the highest dose activity change, negative = inhibition, hits mostly inhibitors; hit rate 0.46% among 330,000; AID 720580, 2013; calls by dose curve; tested in A549 cells; note: potency is the fitted concentration of half-maximal effect; nearly all actives have a fitted effect of over 30% in size
HCMV antiviral – qHTS Assay for inhibitors of the human cytomegalovirus (HCMV); hit rate 4.5% among 410,000; HFF cells, HCMV-luciferase reporter, 72 h; stronger effect = lower value; activity change, negative = inhibition, % at 57.5 µM; in the data active = activity change below about -60%; inconclusive = no clear call, values can overlap the other calls; inactive = above about -39%
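Inhibition of viral replication was scored as loss of reporter luminescence in HFFs infected with HCMV-luciferase (MOI 1 PFU/cell) for 72 h; compounds tested at 2 doses, normalized to buffer and Salinomycin controls.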
MARV entry inh – qHTS for inhibitors of binding or entry into cells for Marburg Virus; Potency, µM (titrated, usually from 37.8 µM), without a hit: at the top dose activity change, negative = inhibition, usual class: inhibitors; Marburg virus pseudotyped entry inhibition, cell reporter; hit rate 1.8% among 300,000; calls by dose curve; tested in HEK293 cells; note: potency is the fitted concentration of half-maximal effect
Active calls of the source: *; i = inactive; ? = inconclusive; . = no result shown; [ ] = another dose, or the depositor's remark. The list is not random: actives were taken first. Their share in the collection is about 6.5%. % is set by controls: 0 for no effect and ±100 for the full control effect.

SMILES | VACV mCherry inh | Lassa entry inh | FMDV antiviral | VACV Venus inh | HCMV antiviral | MARV entry inh
O=C(Nc1ccc(S(=O)(=O)N2CCOCC2)cc1)c1ccc(F)cc1 | 9% | -25%[46.1 µM] | -12% | 1% | -9 | 2%[46.1 µM]
NC(=O)CN1C(=O)NC2(CCCc3sccc32)C1=O (stereo not given) | i | 0% | 21% | -8% | 24 | 8%[46.1 µM]
O=C(c1ccc(F)cc1)C(CN1CCOCC1)c1ccccc1 (stereo not given) | 14µM* | ? | 8.9µM* | 13µM* | -77* | ?
CN(C(=S)NC(=O)C12CC3CC(CC(C3)C1)C2)c1ccc(O)cc1 | . | . | 13% | . | -61* | .
CCc1ccc(N(C(=O)c2ccco2)C(C(=O)NC2CCCC2)c2cccnc2)cc1 (stereo not given) | -17% | 1µM* | 19% | -11% | ? | ?
Cc1ccc(NC(=O)c2ccco2)c(NC(=O)COc2ccccc2)c1 | 4% | 0% | -4% | -12% | -33 | 14%[46.1 µM]
COc1ccc(OC)c(C2CC(=O)N(c3cccc(C)c3)C3=C2C(=O)OC3)c1 (stereo not given) | 4% | 5%[46.1 µM] | -20% | -11% | -3 | -3%[46.1 µM]
COc1ccc(OC)c(Nc2nc(N)nc(CCl)n2)c1 | -8%[7.34 µM] | ? | ? | 0%[7.34 µM] | -99* | -27%[46.1 µM]
C[C@@H]1C(c2ccccc2)=CC(=O)c2nc3ccccc3cc2[C@@H]1C(=O)N1CCCC1 | . | . | . | . | . | -10%[14.2 µM]
CN(c1ccccc1)S(=O)(=O)c1ccccc1Br | -14% | . | -12% | -2% | -81* | .
COc1cc2c(-c3cccc(Cl)c3)nc3c(c(C)nn3-c3ccccc3)c2cc1OC | -12% | 12%[46.1 µM] | -23% | 3% | 16 | .
COc1ccc(-c2cc(C(C)=O)c(C)n2CCC(=O)Nc2cccc(C)c2C)cc1 | i | 11%[46.1 µM] | -11% | -4% | 0 | .
COc1ccc(NC(=O)CSc2nc(-c3ccco3)cc(C(F)(F)F)n2)cc1Cl | -9%[7.34 µM] | ? | ? | -11%[7.34 µM] | -69* | ?
O=C(CCc1ccccc1)OCCN1CCOCC1 | . | -14% | -9% | -11% | -2 | 1%
COc1cccc(C(=O)Nc2cccc(NC(=O)c3cccs3)c2)c1 | . | . | 13% | . | 45 | .
CC(C)(O)/C=C/C(=O)[C@](C)(O)C1[C@H](O)C[C@@]2(C)C3CC=C4C(C[C@H](O)[C@@H](O)C4(C)C)[C@]3(C)C(=O)C[C@]12C (stereo not given in full) | ? | . | ? | 1.6µM* | . | .
CC1(Cc2ccc(Cl)cc2)C(=O)Nc2ccc(-c3cccnc3)cc21 (stereo not given) | i | . | -27% | -10% | -66* | .
COC(=O)C1CCCCN1Cc1ccc2c(c1)CN(C(=O)c1csc(-c3cccs3)n1)CCO2 (stereo not given) | -12% | . | -19% | 0% | . | .
O=C(NCCc1ccccc1)C(=O)NCC1(c2ccccc2)CCCC1 | . | 1% | 1% | . | 23 | 2%
COc1cc(OC)c(NS(=O)(=O)c2ccc(Cl)c(C(=O)OC(C)C(=O)N3CCCC3)c2)cc1Cl (stereo not given) | -12% | -18% | ? | ? | -64* | ?
Cc1ccc(NC(=O)Nc2ccc(F)c(Cl)c2)cc1 | -29% | 1%[46.1 µM] | 10% | -4% | ? | ?
CCC(C)(C)C(=O)Nc1ncc(S(=O)(=O)c2ccc([N+](=O)[O-])cc2)s1 | ? | -3% | ? | ? | -11 | 6%[46.1 µM]
O=C1/C(=N\S(=O)(=O)c2cccs2)C([n+]2cccc(Cc3ccccc3)c2)=C([O-])c2ccccc21 | ? | ? | ? | -27% | . | 2.8µM*
COCCCn1c(=O)c2sccc2n2c(CCCC(=O)Nc3cccc(C(F)(F)F)c3)nnc12 | 0% | -8%[46.1 µM] | -3% | 0% | ? | .
CCn1c(=O)c2sccc2n2c(CCCC(=O)Nc3ccc(Oc4ccccc4)cc3)nnc12 | -17% | 8%[46.1 µM] | -19% | -8% | -6 | .
SMILES | VACV mCherry inh | Lassa entry inh | FMDV antiviral | VACV Venus inh | HCMV antiviral | MARV entry inh
COc1ccc(C2=C3C(=O)OCC3Cc3ncn(Cc4ccccc4)c32)cc1 (stereo not given) | -6% | . | -16% | -9% | -76* | .
COCCn1ccc2c(OCC(=O)NCc3ccccc3)cccc2c1=O | -7% | 1.6µM* | -1% | -7% | -10 | 22%
COC(C(=O)C(O)C(C)O)C1Cc2cc3cc(OC4CC(OC5CC(O)C(O)C(C)O5)C(O)C(C)O4)c(C)c(O)c3c(O)c2C(=O)C1OC1CC(OC2CC(OC3CC(C)(O)C(O)C(C)O3)C(O)C(C)O2)C(O)C(C)O1 (stereo not given) | 0.28µM* | . | . | 0.28µM* | . | .
COc1ccccc1CCc1nc2ccccc2n1C1CCN(C(=O)c2cc(C)nn2C)CC1 | -8% | . | -7% | -1% | . | .
O=[N+]([O-])c1cnccc1-n1nnc2ccccc21 | ? | . | ? | ? | -63* | .
COC(=O)C1=C2CCO[C@H]2[C@@H]2[C@@H](C)[C@H](OC)c3ccccc3[C@@H]12 | . | -6%[14.3 µM] | . | . | . | ?
Cc1ccc(-c2csc(NC(=O)c3ccc(Br)cc3)c2C(=O)O)cc1 | i | ? | 8% | 0% | -95* | 1.3µM*
C[C@H]1[C@@H](C(=O)N2CCCC2)CC(=O)C(=NOCc2ccccc2)C[C@H]1c1ccccc1 | . | ? | . | . | . | 0%[14.2 µM]
Cc1ccc(-c2noc(CNC(=O)COc3cc(C)c(Br)c(C)c3)n2)cc1 | 1% | 5%[46.1 µM] | -15% | -10% | -30 | -1%[46.1 µM]
O=C(OCC(=O)N1CCCCCC1)c1ccc[nH]c1=O | . | . | -4% | . | -60* | .
CNc1nc(NCCOc2ccccc2Cl)c2sccc2n1 | i | . | ? | ? | -8 | .
CCCN(CCC)CCCNC(=O)C1CCN(c2nc3ccc(CC)cc3s2)CC1 | -11%[7.34 µM] | 8%[46.1 µM] | 13% | -10%[7.34 µM] | -101* | 27%[46.1 µM]
CCc1c(C(=O)NCCc2cccc(C)c2)[nH]c(C)c1C(C)=O | -15% | 3.5µM* | 23% | 10% | -17 | ?
O=C(O)CCCN1C(=O)/C(=C\C(Cl)=C\c2ccccc2)SC1=S | . | . | ? | . | -99* | .
CCN1CCN(Cc2ccc(NC(=O)c3ccc(C)c(NC(=O)c4ccnnc4)c3)cc2C(F)(F)F)CC1 | i | . | -2% | -25% | -4 | .
CCOC(=O)C1=C(N)N2C(=O)C(C)SC2=C(C(=O)OC)C1c1cccc(OC)c1 (stereo not given) | . | . | -9% | . | -86* | .
CC(=O)OCC1O[C@@H](O[C@@H]2C[C@H]3C(C)(C)[C@H](OC(C)=O)CC[C@]3(C)[C@H]3CC[C@]45C[C@]4(CC[C@H]5[C@@H](C)C[C@@H](O)[C@H](O)C(C)(C)O)[C@@]32C)[C@H](O)[C@@H](O)[C@@H]1O (stereo not given in full) | . | 15µM* | . | . | . | ?
CC(C)COc1ccc(CNC(=S)NCc2ccccc2)cc1 | -24% | -8% | . | -23% | -82* | ?
Cc1cc(Nc2ccccc2)nc(NCc2ccccc2)n1 | -31% | ? | -19% | ? | -66* | ?
COc1ccc(/C=N/NC(N)=S)cc1 | 6.3µM* | 1% | 4% | 5.6µM* | 13 | 9%[46.1 µM]
CCN(CC)c1ccc(/C=N/NC(=O)CCC(=O)NCc2ccccc2)c(O)c1 | 10µM* | ? | 14% | ? | -16 | ?
CC(=O)C1=C(C)N(Cc2ccccc2)C(=O)NC1c1ccco1 (stereo not given) | . | ? | . | . | . | 2%[14.2 µM]
Nc1ccc(-c2ccc(N)c([N+](=O)[O-])c2)cc1[N+](=O)[O-] | . | 2% | 7% | . | ? | -17%

Screening data as filed in PubChem BioAssay.
